According to PubChem BioAssay:
The source made the active and inactive calls.

How the values were obtained:
Albumin (Bos taurus) = Albumin (Bos taurus) (UniProt P02769); experiment: compounds binding labelled BSA control protein – biochemical, small-molecule microarray, Alexa647 label, 635/667 nm fluorescence, artefact control for SMM control protein annotation, profiling panel (AID 1118); settings: BSA-A647 binding, fluorescence 635 nm, higher = more signal;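 note: score merges 667 nm emission intensity and signal-to-noise per printed compound spot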
[1] = probe aXIP binding to arrayed compounds – biochemical, NeuroSMM set, 635/667 nm fluorescence, primary screen (AID 1119); settings: small-molecule microarray, higher = more signal, called active from +8 up or from −8 down;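 note: probe is the protein aXip251-270 applied at 1 µg/mL to compound-printed slides; binding of probe to printed compounds measured as 667 nm fluorescence plus signal to noise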
[2] = probe aNOTCH3 binding on compound microarray – biochemical, small-molecule microarray, 635/667 nm fluorescence, primary screen (AID 1120); settings: higher = more signal;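 note: probe is a biotin-tagged antibody raised against NOTCH3 rather than NOTCH3 protein; score merges spot fluorescence near 667 nm with spot signal to noise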
[3] = probe aNOTCH2 binding on compound microarray – biochemical, small-molecule microarray, 635/667 nm fluorescence, primary screen (AID 1121); settings: higher = more signal;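 note: score merges feature fluorescence read at 667 nm with its signal to noise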
[4] = molecular target: Carbonic anhydrase 2 (Homo sapiens) (UniProt P00918); experiment: compounds binding carbonic anhydrase 2 – biochemical, small-molecule microarray, Alexa647-labelled CAII, profiling panel (AID 1122); settings: CAII-A647 binding fluorescence, higher = more signal
[5] = COS7 lysate on small-molecule microarray, probe aHis, 635 nm (AID 1123); settings: COS7 cell lysate, fluorescence, higher = more signal;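 note: z-score combines 667nm fluorescence intensity with signal-to-noise per printed compound spot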
[6] = probe aLAP1 signal on lysate-treated microarray – cell lysate, small-molecule microarray, COS7 lysate, primary screen (AID 1124); settings: probe aLAP1, fluorescence, higher = more signal;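 note: lysate comes from COS7 cells expressing LAP1 and is applied at 0.3 µg/mL; score merges spot fluorescence near 667 nm with signal-to-noise over triplicate slides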
Sam68 (KHDRBS1) = experiment: compounds binding KHDRBS1 protein – biochemical, small-molecule microarray, 635 nm fluorescence, primary screen (AID 1125); settings: higher = more signal;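 note: score merges 667 nm channel intensity with signal to noise over triplicate slides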
[7] = tested on: Chordin-like protein 2 (CHRDL2); experiment: compounds binding chordin-like 2 – biochemical, small-molecule microarray, 635 nm fluorescence, primary screen (AID 1126); settings: fluorescence 635 nm, higher = more signal;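 note: printed compound slides probed with Chrdl2 protein at 4 µg/mL for 1 h at 4 C; score merges 667 nm emission intensity with signal to noise over three replicate slides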
[8] = molecular target: Concanavalin-A (Canavalia ensiformis) (UniProt P02866); experiment: compounds binding concanavalin A lectin – biochemical, small-molecule microarray, Alexa647 label, 635 nm, artefact control for SMM control protein annotation, primary screen (AID 1127); settings: ConA-A647 binding fluorescence, higher = more signal;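 note: z combines 667 nm emission intensity with signal-to-noise across three replicate slides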
[9] = compounds binding Alexa647 anti-His antibody – biochemical, small-molecule microarray, 635 nm fluorescence, artefact control for SMM control protein annotation, primary screen (AID 1128); settings: higher = more signal;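 note: score merges feature fluorescence with signal-to-noise for each printed compound spot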
[10] = tested on: Human papillomavirus type 1a E7 protein (residues 1-88); experiment: HPV1a E7 small-molecule binders, primary screen, biochemical, small-molecule microarray, residues 1-88, 635 nm (AID 1129); settings: small-molecule microarray binding, fluorescence 635 nm; higher = more signal
[11] = molecular target: Focal adhesion kinase 1 (Homo sapiens) (UniProt Q05397); experiment: PTK2 protein binding on printed compound slides – biochemical, small-molecule microarray, 635/667 nm fluorescence, BSA, DTT, primary screen (AID 1130); settings: 635 nm fluorescence, higher = more signal;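 note: composite of spot emission at 667 nm and signal to noise over triplicate slides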
[12] = tested on: Fibrinogen (Alexa647-labelled); experiment: Alexa647-fibrinogen binding to printed small molecules – biochemical, small-molecule microarray, 635/667 nm fluorescence, artefact control for SMM control-protein annotation, profiling panel (AID 1131); settings: fibrinogen-A647 binding fluorescence, higher = more signal;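 note: z-score merges 667 nm fluorescence with per-spot signal-to-noise over triplicate slides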
[13] = molecular target: Follistatin (Homo sapiens) (UniProt P19883); experiment: FST protein binding to printed compounds – biochemical, small-molecule microarray, 635/667 nm fluorescence, primary screen (AID 1132); settings: 635 nm fluorescence, higher = more signal
[14] = molecular target: Fibroblast growth factor 2 (Homo sapiens) (UniProt P09038); experiment: basic fibroblast growth factor binding to printed compounds – biochemical, small-molecule microarray, 635/667 nm fluorescence, primary screen (AID 1133); settings: FGF2, fluorescence 635/667, higher = more signal
[15] = JC-1 mitochondrial potential readout, lung cancer cells – cell-based, A549, JC-1 fluorescence, basal, 24 h, 100 nL, profiling panel (AID 1138); settings: higher = more signal;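 note: A549 lung adenocarcinoma cells under basal conditions with no added stimulus; test concentration not given here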
Lefty1 = Lefty1 protein binding to printed compounds – biochemical, small-molecule microarray, 635/667 nm fluorescence, primary screen (AID 1139); settings: fluorescence 635/667, higher = more signal
[16] = tested on: wheat germ agglutinin (Triticum aestivum), Alexa647-labelled; experiment: Alexa647-WGA lectin binding to printed small molecules – biochemical, small-molecule microarray, 635/667 nm fluorescence, artefact control for SMM control-protein annotation, profiling panel (AID 1140); settings: WGA-A647 binding, 635 nm fluorescence, higher = more signal;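 note: score merges 667 nm feature emission with signal to noise over triplicate slides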
[17] = molecular target: Luciferin 4-monooxygenase (Photinus pyralis) (UniProt P08659); experiment: inhibition of purified Photinus pyralis luciferase – biochemical, luminescence, purified enzyme, 2006 set, primary screen (AID 1141); settings: purified firefly luciferase, SteadyGlo luminescence, 30 min; higher = more signal, called active from +8 up or from −8 down;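 note: cell-free assay with purified firefly luciferase at 100 ng per well in PBS; test concentration not given here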
Sequence of Luciferin 4-monooxygenase (Photinus pyralis) (P08659 whole entry, looked up): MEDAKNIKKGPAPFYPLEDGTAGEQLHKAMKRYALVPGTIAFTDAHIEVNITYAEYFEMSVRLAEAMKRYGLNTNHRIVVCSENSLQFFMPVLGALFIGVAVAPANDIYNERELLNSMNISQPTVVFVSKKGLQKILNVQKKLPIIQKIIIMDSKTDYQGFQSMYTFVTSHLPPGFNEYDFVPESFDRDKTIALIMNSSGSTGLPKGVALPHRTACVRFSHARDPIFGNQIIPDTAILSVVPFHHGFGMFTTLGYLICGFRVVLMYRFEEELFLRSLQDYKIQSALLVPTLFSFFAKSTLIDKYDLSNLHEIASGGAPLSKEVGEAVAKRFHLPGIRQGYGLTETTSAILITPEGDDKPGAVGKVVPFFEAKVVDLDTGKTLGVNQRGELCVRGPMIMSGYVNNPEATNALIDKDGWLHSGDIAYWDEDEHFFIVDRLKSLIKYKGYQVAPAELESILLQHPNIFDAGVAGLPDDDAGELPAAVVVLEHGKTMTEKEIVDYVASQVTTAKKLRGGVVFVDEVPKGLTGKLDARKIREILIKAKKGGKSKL

Sequence of Fibroblast growth factor 2 (Homo sapiens) (P09038 whole entry, looked up): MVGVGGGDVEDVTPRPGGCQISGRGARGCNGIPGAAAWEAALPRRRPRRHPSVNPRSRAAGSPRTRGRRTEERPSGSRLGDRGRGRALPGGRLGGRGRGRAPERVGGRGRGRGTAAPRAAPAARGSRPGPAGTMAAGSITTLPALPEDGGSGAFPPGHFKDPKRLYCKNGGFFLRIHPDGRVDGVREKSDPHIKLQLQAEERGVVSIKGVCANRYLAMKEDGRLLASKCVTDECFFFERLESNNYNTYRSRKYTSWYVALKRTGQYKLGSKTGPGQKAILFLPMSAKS
Sequence of Albumin (Bos taurus) (P02769 whole entry, looked up): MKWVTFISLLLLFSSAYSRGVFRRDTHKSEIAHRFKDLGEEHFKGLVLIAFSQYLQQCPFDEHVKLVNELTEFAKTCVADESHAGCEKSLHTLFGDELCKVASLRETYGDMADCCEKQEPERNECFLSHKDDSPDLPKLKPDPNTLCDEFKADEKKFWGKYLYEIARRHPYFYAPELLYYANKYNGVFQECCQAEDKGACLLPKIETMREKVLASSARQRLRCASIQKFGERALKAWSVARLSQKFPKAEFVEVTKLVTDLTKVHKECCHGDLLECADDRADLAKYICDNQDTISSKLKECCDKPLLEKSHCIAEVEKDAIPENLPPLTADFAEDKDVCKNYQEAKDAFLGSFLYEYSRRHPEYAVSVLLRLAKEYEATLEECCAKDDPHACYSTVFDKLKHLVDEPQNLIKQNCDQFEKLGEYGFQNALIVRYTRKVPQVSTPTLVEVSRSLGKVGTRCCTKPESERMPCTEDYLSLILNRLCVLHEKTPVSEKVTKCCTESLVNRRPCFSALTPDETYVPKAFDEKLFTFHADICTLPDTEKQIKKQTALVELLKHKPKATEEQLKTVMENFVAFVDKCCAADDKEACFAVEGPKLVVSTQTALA
Sequence of Concanavalin-A (Canavalia ensiformis) (P02866 whole entry, looked up): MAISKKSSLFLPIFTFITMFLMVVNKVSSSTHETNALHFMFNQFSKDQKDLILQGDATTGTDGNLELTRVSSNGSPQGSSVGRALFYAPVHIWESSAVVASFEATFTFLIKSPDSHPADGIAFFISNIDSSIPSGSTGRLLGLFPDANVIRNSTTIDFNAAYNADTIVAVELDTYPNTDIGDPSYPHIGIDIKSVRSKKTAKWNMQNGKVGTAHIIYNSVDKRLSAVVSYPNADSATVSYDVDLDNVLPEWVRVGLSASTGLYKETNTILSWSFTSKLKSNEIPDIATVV
Sequence of Focal adhesion kinase 1 (Homo sapiens) (Q05397 whole entry, looked up): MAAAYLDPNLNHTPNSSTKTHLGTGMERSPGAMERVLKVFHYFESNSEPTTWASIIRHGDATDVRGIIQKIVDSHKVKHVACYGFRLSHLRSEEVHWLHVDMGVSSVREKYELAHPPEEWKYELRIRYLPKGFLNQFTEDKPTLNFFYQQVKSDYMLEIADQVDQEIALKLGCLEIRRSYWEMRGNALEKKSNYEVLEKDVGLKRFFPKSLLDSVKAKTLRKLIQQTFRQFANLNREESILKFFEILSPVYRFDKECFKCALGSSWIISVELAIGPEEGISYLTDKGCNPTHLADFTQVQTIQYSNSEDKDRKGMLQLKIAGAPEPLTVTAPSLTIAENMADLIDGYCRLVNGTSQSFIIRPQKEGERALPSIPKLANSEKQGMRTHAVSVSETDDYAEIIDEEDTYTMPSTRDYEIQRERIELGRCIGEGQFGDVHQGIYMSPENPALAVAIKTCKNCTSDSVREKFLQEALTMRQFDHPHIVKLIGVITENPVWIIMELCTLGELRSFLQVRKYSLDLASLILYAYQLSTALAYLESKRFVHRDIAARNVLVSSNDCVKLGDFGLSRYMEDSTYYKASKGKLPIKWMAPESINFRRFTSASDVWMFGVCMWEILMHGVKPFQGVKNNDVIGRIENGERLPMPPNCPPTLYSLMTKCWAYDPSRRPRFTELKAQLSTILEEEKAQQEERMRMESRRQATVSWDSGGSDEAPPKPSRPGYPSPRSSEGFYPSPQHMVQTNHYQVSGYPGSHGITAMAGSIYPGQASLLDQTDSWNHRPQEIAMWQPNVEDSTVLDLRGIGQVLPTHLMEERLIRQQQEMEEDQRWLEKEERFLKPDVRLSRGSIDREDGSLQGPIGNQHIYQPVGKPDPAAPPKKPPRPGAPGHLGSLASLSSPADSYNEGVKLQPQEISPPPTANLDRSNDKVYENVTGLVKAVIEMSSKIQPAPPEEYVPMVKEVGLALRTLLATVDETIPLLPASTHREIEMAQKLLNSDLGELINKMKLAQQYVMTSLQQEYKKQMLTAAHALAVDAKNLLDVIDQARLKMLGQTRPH
Sequence of Follistatin (Homo sapiens) (P19883 whole entry, looked up): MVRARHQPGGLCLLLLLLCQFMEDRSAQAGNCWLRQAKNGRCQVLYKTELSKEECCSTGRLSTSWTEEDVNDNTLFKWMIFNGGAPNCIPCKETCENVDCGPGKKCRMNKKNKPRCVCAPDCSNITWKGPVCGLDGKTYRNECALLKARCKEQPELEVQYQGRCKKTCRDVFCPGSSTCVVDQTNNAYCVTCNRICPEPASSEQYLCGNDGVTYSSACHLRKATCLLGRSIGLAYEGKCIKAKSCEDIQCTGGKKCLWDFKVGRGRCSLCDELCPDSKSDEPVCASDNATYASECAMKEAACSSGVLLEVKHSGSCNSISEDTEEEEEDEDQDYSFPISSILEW

| Compound | composite z-score (Albumin (Bos taurus)) | composite Z-score [1] | composite z-score [2] | composite z-score [3] | composite z-score [4] | composite z-score [5] | composite z-score [6] | composite z-score (Sam68 (KHDRBS1)) | composite z-score [7] | composite z-score [8] | composite z-score [9] | composite z-score [10] | composite z-score [11] | composite z-score [12] | composite z-score [13] | composite z-score [14] | z-score [15] | composite z-score (Lefty1) | composite z-score [16] | z-score [17] |
| --- | --- | --- | --- | --- | --- | --- | --- | --- | --- | --- | --- | --- | --- | --- | --- | --- | --- | --- | --- | --- |
| O=C1C2=CC[C@H]3C(=O)N(Cc4ccccc4)C(=O)[C@H]3[C@H]2[C@H](O)[C@@H]2O[C@H]12 | -0.356 | 0.0144 (inactive) | -0.199 | -0.167 | 0.0372 | -0.458 | -0.11 | 0.085 | 0.343 | -0.707 | 0.198 | 0.111 | -0.36 | 0.739 | -0.267 | -0.022 | -0.447 | -0.423 | 0.254 | -0.174 (inactive) |
| CO[C@H]1COC(=O)[C@H](CCSC)NC(=O)CC=C[C@@H](C)[C@H](OC)COC(=O)[C@@H](OCc2ccccc2)C=C[C@@H]1C | -0.798 | 1.04 (inactive) | -0.043 | -0.153 | -0.173 | -0.919 | 0.0916 | 0.835 | 1.45 | -0.257 | 0.657 | 0.116 | -0.0918 | -0.84 | 1.23 | 0.689 | -1.19 | 1.3 | -0.36 | 1.28 (inactive) |
| C[C@@H]1CC[C@@H](C(=O)O)N[C@H]1c1cccc(N2CCOCC2)c1 | 0.262 | 0.227 (inactive) | 0.0624 | -0.126 | 0.295 | 0.531 | -0.581 | 0.225 | 0.224 | 0.305 | 0.06 | 0.827 | 0.455 | 0.301 | 0.769 | 0.652 | 2.11 | 0.554 | 0.227 | -1.34 (inactive) |
| O=C(NN=C1C[C@@H](O)[C@@H](O)[C@@H]2[C@@H]3C(=O)N(c4ccc(F)cc4F)C(=O)[C@@H]3CC[C@H]12)OCc1ccccc1 | 0.87 | -0.525 (inactive) | 0.11 | -0.0958 | 0.477 | 0.98 | -0.27 | 0.959 | 0.161 | 0.411 | 0.746 | 0.76 | 0.0097 | 0.501 | 0.28 | 0.0684 | -0.63 | 0.331 | 0.114 | 0.934 (inactive) |
| CC(=O)OC[C@H]1O[C@H](CC=NOC[C@@H](O)[C@H]2O[C@@H]3OC(C)(C)O[C@@H]3[C@H]2O)C=C[C@@H]1OC(C)=O | 0.846 | 0.0765 (inactive) | 0.116 | -0.0934 | 0.298 | 0.548 | 0.79 | 0.883 | 0.0166 | 0.976 | 0.638 | 0.702 | 0.15 | 0.727 | 0.209 | 0.583 | -0.325 | 0.385 | -0.0993 | 0.94 (inactive) |
| CCOC(=O)[C@H](Cc1ccccc1)NC(=O)CCC1CC(OC(=O)NCc2ccc3c(c2)OCO3)CC2(CCCC(COC(=O)NCCOc3ccccc3)O2)O1 (stereo not given in full) | -0.245 | -0.344 (inactive) | 0.0636 | -0.034 | 0.109 | 1.52 | -0.252 | 1.29 | 0.58 | 1.13 | 0.777 | 1.16 | -0.0176 | 0.96 | 0.875 | 0.776 | 1.37 | 1.2 | 0.304 | 0.289 (inactive) |
| CCOC(=O)CCN1C(=O)[C@H]2[C@H]3[C@H](O)[C@H](O)CC(=NNC(=O)OCC)[C@H]3CC[C@H]2C1=O | -0.898 | -0.17 (inactive) | 0.0927 | -0.145 | 0.505 | 0.294 | -0.0069 | 0.398 | 1.27 | -2.61 | 0.307 | -0.113 | 0.276 | -1.05 | 0.799 | 0.406 | -0.918 | 1.01 | -0.656 | 0.303 (inactive) |
| CCOC(=O)[C@H](CC(C)C)NC(=O)CCC1CC(OC(=O)NCCc2ccc(F)cc2)CC2(CCCC(COC(=O)NCc3cccc4ccccc34)O2)O1 (stereo not given in full) | 0.426 | -0.275 (inactive) | -0.235 | 0.12 | 0.276 | 0.96 | -0.138 | 0.695 | 0.282 | 0.873 | 0.229 | 0.982 | 0.2 | 0.279 | 1.27 | 0.634 | 0.755 | 0.774 | 0.0787 | 0.6 (inactive) |
| C[C@@H]1CC[C@H]2C(=O)OC(CN3C(=O)c4ccccc4C3=O)CN2[C@H]1c1ccc(Br)cc1 (stereo not given in full) | 0.808 | 0.372 (inactive) | -0.0984 | 0.178 | 0.305 | 0.787 | 0.376 | 0.438 | 0.333 | 0.781 | 0.194 | 0.731 | 0.246 | 0.377 | -0.145 | -0.204 | 0.0226 | 0.117 | 0.681 | -0.796 (inactive) |
| O=C(NCCC[N+]1=CC=NC1c1ccccc1)N1CCCc2nc(-c3ccc(Br)cc3)ccc21 (stereo not given) | 0.452 | 0.762 (inactive) | -0.222 | -0.119 | -0.0214 | -0.382 | -0.264 | 0.152 | 0.421 | 0.605 | 0.862 | -0.493 | 0.183 | 0.692 | 0.733 | 0.208 | 1.76 | 0.27 | -0.471 | 0.395 (inactive) |
| CCCC[C@H]1CN2[C@@H](CC[C@@H](C)[C@@H]2c2ccc(Br)cc2)C(=O)O1 | 0.738 | 0.689 (inactive) | -0.137 | -0.183 | 0.397 | 0.615 | 1.59 | 1.29 | 0.549 | 0.764 | 0.256 | 1.17 | 0.307 | 0.831 | 0.53 | 0.198 | 0.962 | 0.326 | 0.542 | -2.12 (inactive) |
